In PubChem BioAssay AID1159580 (chemical genetic matrix, 2015):
Among all 5,500 compounds or so, about 2,000 (36%) were called active. Inconclusive results (about 18%) are left out. Cut-off read from the data, not from the text of the source: active = normalized growth mostly below about 0.91 (no sharp cut-off); inconclusive = no clear call, values can overlap the other calls; inactive = mostly above about 0.92. The list shows a part of the results.

Assay: chemical genetic growth profiling, strain panel (AID 1159580);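 note: tested at 20 µM; growth read once vehicle control cultures reached saturation at 30 °C; 1 = growth at the plate median or of vehicle wells; lower values mean less growth of the strain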
Conditions: growth OD

Measured: normalized growth

CC1(C)CC[C@]2(C)CC[C@]3(C)C(=CCC4[C@@]5(C)CC[C@H](O)C(C)(C)C5CC[C@]43C)C2C1 (some centres not stated)
inactive: S. cerevisiae deletion strains, locus YJL187C, strain SWE1, hits give low values 1 | S. cerevisiae deletion strains, locus YJR066W, strain TOR1, hits give low values 0.993 | S. cerevisiae deletion strains, locus YKL009W, strain mrt4, hits give low values 0.988 | S. cerevisiae deletion strains, locus YKL068W, hits give low values 0.985 | S. cerevisiae deletion strains, locus YKL085W, strain MDH1 (second series), hits give low values 0.999 | S. cerevisiae deletion strains, locus YKL085W, strain MDH1, hits give low values 0.999 | S. cerevisiae deletion strains, locus YKL160W, strain elf1, hits give low values 0.987 | S. cerevisiae deletion strains, locus YKL190W, strain CNB1, hits give low values 1 | S. cerevisiae deletion strains, locus YKR001C, strain vps1, hits give low values 0.999 | S. cerevisiae deletion strains, locus YKR026C, strain gcn3, hits give low values 0.989 | S. cerevisiae deletion strains, locus YKR091W, strain srl3, hits give low values 0.993 | S. cerevisiae deletion strains, locus YLL001W, strain dnm1, hits give low values 0.987 | S. cerevisiae deletion strains, locus YLL026W, hits give low values 0.984 | S. cerevisiae deletion strains, locus YLL041C, strain sdh2, hits give low values 1.01 | S. cerevisiae deletion strains, locus YLR027C, strain aat2, hits give low values 0.98 | S. cerevisiae deletion strains, locus YLR039C, strain RIC1, hits give low values 1.02 | S. cerevisiae deletion strains, locus YLR058C, strain SHM2, hits give low values 1.01 | S. cerevisiae deletion strains, locus YLR102C, strain apc9, hits give low values 1.01 | S. cerevisiae deletion strains, locus YLR113W, strain HOG1, hits give low values 0.977 | S. cerevisiae deletion strains, locus YLR221C, strain rsa3, hits give low values 0.987 | S. cerevisiae deletion strains, locus YLR258W, strain gsy2, hits give low values 1.01 | S. cerevisiae deletion strains, locus YLR262C, strain YPT6 (second series), hits give low values 1.01 | S. cerevisiae deletion strains, locus YLR268W, strain sec22, hits give low values 1.03 | S. cerevisiae deletion strains, locus YLR320W, strain mms22, hits give low values 0.994 | S. cerevisiae deletion strains, locus YLR342W, strain FKS1, hits give low values 0.996 | S. cerevisiae deletion strains, locus YLR357W, strain rsc2, hits give low values 0.971 | S. cerevisiae deletion strains, locus YLR370C, strain arc18, hits give low values 0.999 | S. cerevisiae deletion strains, locus YLR371W, strain rom2, hits give low values 0.973 | S. cerevisiae deletion strains, locus YLR384C, strain iki3, hits give low values 0.967 | S. cerevisiae deletion strains, locus YLR418C, strain cdc73, hits give low values 0.994 | S. cerevisiae deletion strains, locus YML016C, strain PPZ1, hits give low values 1.01 | S. cerevisiae deletion strains, locus YML032C, strain rad52, hits give low values 0.991 | S. cerevisiae deletion strains, locus YML120C, strain ndi1, hits give low values 0.979 | S. cerevisiae deletion strains, locus YML124C, strain tub3, hits give low values 0.984 | S. cerevisiae deletion strains, locus YMR058W, strain fet3, hits give low values 0.988 | S. cerevisiae deletion strains, locus YMR078C, strain ctf18, hits give low values 0.994 | S. cerevisiae deletion strains, locus YMR125W, strain sto1, hits give low values 0.994 | S. cerevisiae deletion strains, locus YMR129W, hits give low values 0.991 | S. cerevisiae deletion strains, locus YMR205C, strain PFK2, hits give low values 1.01 | S. cerevisiae deletion strains, locus YMR223W, strain ubp8, hits give low values 0.992 | S. cerevisiae deletion strains, locus YMR231W, strain pep5, hits give low values 0.997 | S. cerevisiae deletion strains, locus YMR263W, strain SAP30, hits give low values 0.979 | S. cerevisiae deletion strains, locus YMR307W, strain GAS1, hits give low values 1.06 | S. cerevisiae deletion strains, locus YNL067W, strain RPL9B, hits give low values 0.973 | S. cerevisiae deletion strains, locus YNL071W, strain lat1, hits give low values 0.997 | S. cerevisiae deletion strains, locus YNL153C, strain GIM3, hits give low values 0.973 | S. cerevisiae deletion strains, locus YNL183C, strain NPR1, hits give low values 0.984 | S. cerevisiae deletion strains, locus YNL209W, strain ssb2, hits give low values 0.975 | S. cerevisiae deletion strains, locus YNL233W, strain BNI4, hits give low values 1.01 | S. cerevisiae deletion strains, locus YNL248C, strain rpa49, hits give low values 0.985 | S. cerevisiae deletion strains, locus YNL250W, strain rad50, hits give low values 0.963 | S. cerevisiae deletion strains, locus YNL271C, strain bni1, hits give low values 0.978 | S. cerevisiae deletion strains, locus YNL298W, strain CLA4, hits give low values 0.991 | S. cerevisiae deletion strains, locus YNL307C, strain MCK1, hits give low values 1 | S. cerevisiae deletion strains, locus YNL322C, strain KRE1 (second series), hits give low values 0.965 | S. cerevisiae deletion strains, locus YNR049C, strain mso1, hits give low values 0.987 | S. cerevisiae deletion strains, locus YNR052C, strain pop2, hits give low values 0.968 | S. cerevisiae deletion strains, locus YOL006C, strain TOP1, hits give low values 1.14 | S. cerevisiae deletion strains, locus YOL012C, strain htz1 1.39 | S. cerevisiae deletion strains, locus YOL147C, strain pex11, hits give low values 0.98 | S. cerevisiae deletion strains, locus YOR001W, strain rrp6, hits give low values 1 | S. cerevisiae deletion strains, locus YOR061W, strain CKA2, hits give low values 1.01 | S. cerevisiae deletion strains, locus YOR069W, strain VPS5, hits give low values 1.01 | S. cerevisiae deletion strains, locus YOR070C, strain gyp1, hits give low values 0.991 | S. cerevisiae deletion strains, locus YOR080W, strain dia2, hits give low values 0.998 | S. cerevisiae deletion strains, locus YOR083W, strain WHI5, hits give low values 1 | S. cerevisiae deletion strains, locus YOR106W, strain vam3, hits give low values 0.993 | S. cerevisiae deletion strains, locus YOR136W, strain idh2, hits give low values 0.994 | S. cerevisiae deletion strains, locus YOR144C, strain elg1, hits give low values 0.994 | S. cerevisiae deletion strains, locus YOR184W, strain ser1, hits give low values 1.02 | S. cerevisiae deletion strains, locus YOR231W, strain MKK1, hits give low values 1.01 | S. cerevisiae deletion strains, locus YOR265W, strain rbl2, hits give low values 0.996 | S. cerevisiae deletion strains, locus YOR270C, strain vph1, hits give low values 1.05 | S. cerevisiae deletion strains, locus YOR290C, strain snf2, hits give low values 0.989 | S. cerevisiae deletion strains, locus YOR316C, strain cot1, hits give low values 0.993 | S. cerevisiae deletion strains, locus YPL051W, strain arl3, hits give low values 1 | S. cerevisiae deletion strains, locus YPL078C, strain atp4, hits give low values 1.01 | S. cerevisiae deletion strains, locus YPL106C, strain sse1, hits give low values 0.961 | S. cerevisiae deletion strains, locus YPL240C, strain hsp82, hits give low values 0.988 | S. cerevisiae deletion strains, locus YPL241C, strain CIN2, hits give low values 0.992 | S. cerevisiae deletion strains, locus YPL256C, strain CLN2, hits give low values 1.03 | S. cerevisiae deletion strains, locus YPR119W, strain clb2, hits give low values 0.984 | S. cerevisiae deletion strains, locus YPR141C, strain kar3, hits give low values 0.971 | S. cerevisiae deletion strains, locus YPR163C, strain tif3, hits give low values 1 | S. cerevisiae deletion strains, locus YPR167C, strain met16, hits give low values 0.982 | S. cerevisiae deletion strains, strain wtn01, hits give low values 1.01 | S. cerevisiae strains, strain wild type, hits give low values 1.02
